The values that follow come from PubChem BioAssay.

The source made the active and inactive calls.

In one assay the target is Albumin (Bos taurus) (UniProt P02769). As to the kind of experiment: bovine serum albumin binders on microarray, profiling panel, artefact control for SMM control protein annotation, biochemical, small-molecule microarray, Alexa647 label, 635/667 nm fluorescence (AID 1118).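 Note: score merges 667 nm emission intensity and signal-to-noise per printed compound spot.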 Conditions: BSA-A647 binding, fluorescence 635 nm, higher = more signal.
Sequence of Albumin (Bos taurus) (P02769 whole entry, looked up): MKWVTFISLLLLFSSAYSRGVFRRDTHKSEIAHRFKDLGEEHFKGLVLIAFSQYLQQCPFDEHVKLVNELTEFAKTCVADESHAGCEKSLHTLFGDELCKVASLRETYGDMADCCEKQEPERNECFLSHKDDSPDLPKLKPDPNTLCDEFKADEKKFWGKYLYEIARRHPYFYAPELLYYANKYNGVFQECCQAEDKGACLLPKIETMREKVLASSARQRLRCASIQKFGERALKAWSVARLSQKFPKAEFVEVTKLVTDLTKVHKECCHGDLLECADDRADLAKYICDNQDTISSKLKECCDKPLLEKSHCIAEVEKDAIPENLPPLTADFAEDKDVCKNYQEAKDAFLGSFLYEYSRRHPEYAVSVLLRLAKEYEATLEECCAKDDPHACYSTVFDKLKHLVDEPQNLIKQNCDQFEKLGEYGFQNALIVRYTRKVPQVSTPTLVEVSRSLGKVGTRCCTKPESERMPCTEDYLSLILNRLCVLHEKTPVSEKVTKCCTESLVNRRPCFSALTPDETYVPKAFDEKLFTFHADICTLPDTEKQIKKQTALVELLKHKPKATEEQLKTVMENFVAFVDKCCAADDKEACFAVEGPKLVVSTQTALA
Assay [1] is described as follows: small-molecule microarray binders of probe aXIP, primary screen, biochemical, NeuroSMM set, 635/667 nm fluorescence (AID 1119).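 Note: probe is the protein aXip251-270 applied at 1 µg/mL to compound-printed slides; binding of probe to printed compounds measured as 667 nm fluorescence plus signal to noise.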 Conditions: higher = more signal, called active from +8 up or from −8 down.
Assay [2] is described as follows: small-molecule binders of probe aNOTCH3, primary screen, biochemical, small-molecule microarray, 635/667 nm fluorescence (AID 1120).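 Note: probe is a biotin-tagged antibody raised against NOTCH3 rather than NOTCH3 protein; score merges spot fluorescence near 667 nm with spot signal to noise.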 Conditions: higher = more signal.
Assay [3] in a line: small-molecule binders of probe aNOTCH2, primary screen, biochemical, small-molecule microarray, 635/667 nm fluorescence (AID 1121).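 Note: score merges feature fluorescence read at 667 nm with its signal to noise.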 The following applies: higher = more signal.
Assay [4] deals with Carbonic anhydrase 2 (Homo sapiens) (UniProt P00918). As to the kind of experiment: CAII small-molecule binders, profiling panel, biochemical, small-molecule microarray, Alexa647-labelled CAII (AID 1122). The following applies: CAII-A647 binding fluorescence, higher = more signal.
Assay [5] is described as follows: COS7 lysate on small-molecule microarray, probe aHis, 635 nm (AID 1123).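 Note: z-score combines 667nm fluorescence intensity with signal-to-noise per printed compound spot.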 Conditions: COS7 cell lysate, fluorescence, higher = more signal.
The nature of assay [6]: compound binding in COS7 lysate, probe aLAP1, primary screen, cell lysate, small-molecule microarray (AID 1124).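 Note: lysate comes from COS7 cells expressing LAP1 and is applied at 0.3 µg/mL; score merges spot fluorescence near 667 nm with signal-to-noise over triplicate slides.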 The following applies: probe aLAP1, fluorescence, higher = more signal.
The next assay concerns Sam68 (KHDRBS1). As to the kind of experiment: Sam68 small-molecule binders, primary screen, biochemical, small-molecule microarray, 635 nm fluorescence (AID 1125).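 Note: score merges 667 nm channel intensity with signal to noise over triplicate slides.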 Conditions: small-molecule microarray binding, higher = more signal.
Assay [7] concerns Chordin-like protein 2 (CHRDL2). As to the kind of experiment: CHRDL2 small-molecule binders, primary screen, biochemical, small-molecule microarray, 635 nm fluorescence (AID 1126).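 Note: printed compound slides probed with Chrdl2 protein at 4 µg/mL for 1 h at 4 C; score merges 667 nm emission intensity with signal to noise over three replicate slides.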 The following applies: small-molecule microarray binding, fluorescence 635 nm; higher = more signal.
In assay [8] the target is Concanavalin-A (Canavalia ensiformis) (UniProt P02866). As to the kind of experiment: ConA small-molecule binders, primary screen, artefact control for SMM control protein annotation, biochemical, small-molecule microarray, Alexa647 label, 635 nm (AID 1127).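 Note: z combines 667 nm emission intensity with signal-to-noise across three replicate slides.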 The following applies: ConA-A647 binding fluorescence, higher = more signal.
Sequence of Concanavalin-A (Canavalia ensiformis) (P02866 whole entry, looked up): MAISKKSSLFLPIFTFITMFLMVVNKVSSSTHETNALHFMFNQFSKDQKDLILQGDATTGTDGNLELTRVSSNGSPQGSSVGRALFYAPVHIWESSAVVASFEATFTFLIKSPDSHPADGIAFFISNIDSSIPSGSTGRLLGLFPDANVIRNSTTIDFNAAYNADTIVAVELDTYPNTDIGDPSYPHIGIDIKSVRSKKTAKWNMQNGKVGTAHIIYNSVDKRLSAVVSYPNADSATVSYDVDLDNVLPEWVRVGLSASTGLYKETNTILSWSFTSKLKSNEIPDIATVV

`O=C1OC[C@@H](c2ccccc2)N2CC(/C=C/c3ccccc3)=CC12` (stereo not given in full): the composite z-score with Albumin (Bos taurus) is 0.0154; in [2] it was -0.36; in [3] it was -0.189; in assay [4] it was 0.453; in assay [5], -0.428; in assay [6], 0.133. For the same compound, the composite z-score in the assay with Sam68 (KHDRBS1) was -1.57; in [7] it was -0.713; in [8], -0.044. In assay [1], the composite Z-score is 0.142 (inactive).

`CCOC(=O)C1=CC[C@@H](c2ccccc2C(F)(F)F)N(S(=O)(=O)c2ccc(C)cc2)C1`: the composite z-score with Albumin (Bos taurus) was found to be 0.959; in [2], 0.694; in [3] it was 0.311; in assay [4] it was 0.411; in assay [5], 1.57; in assay [6], 0.95. Besides, the figures for the composite z-score (with Sam68 (KHDRBS1); in assay [7]; in assay [8]) were 1.1, -0.41 and 1.13, respectively. The composite Z-score in assay [1] was 0.917 (inactive).

Turning to `COC(=O)[C@@]1(Cc2ccc(OC)cc2)[C@H]2c3cc(C(=O)N4CCCC4)n(CCc4cc5ccccc5[nH]4)c3C[C@H]2CN1C(=O)c1ccccc1`, the composite z-score worked out at 1.01 in the assay with Albumin (Bos taurus); 0.353 in assay [2]; 0.213 in [3]; 0.587 in assay [4]; 3.04 in [5]; 0.816 in assay [6]. The composite z-score is 1.31 with Sam68 (KHDRBS1), -0.65 in [7] and 1.13 in assay [8]. In addition, the composite Z-score in assay [1] is 1.33 (inactive).

As for `Cc1ccc(F)cc1S(=O)(=O)N[C@@H]1CCN(Cc2ccc(OC(C)C)cc2)C1`, the composite z-score with Albumin (Bos taurus) was 0.175; in assay [2], -0.201; in assay [3], -0.154; in assay [4], 0.359; in assay [5], -0.453; in assay [6], -0.182. Also, the composite z-score in the assay with Sam68 (KHDRBS1) was -0.649; in assay [7] it was 0.504; in assay [8], -1.41. The composite Z-score in [1] was -0.491 (inactive).

For the compound `O=C1O[C@H](c2ccccc2)[C@H](c2ccccc2)N2[C@H]1[C@@H](C(=O)O)[C@]1(C(=O)Nc3ccccc31)[C@H]2c1ccc(O)cc1`, the composite z-score was -0.731 with Albumin (Bos taurus); -0.135 in assay [2]; -0.131 in assay [3]; 0.673 in assay [4]; 0.969 in assay [5]; 1.01 in [6]. The composite z-score with Sam68 (KHDRBS1) was -0.43; in assay [7], -0.632; in assay [8] it was 0.586. For the same compound, the composite Z-score in [1] was -0.0012 (inactive).

For `CC=CC(O)C1C=CC2C(=O)N(c3ccccc3)C(=O)C2N1Nc1ccc([N+](=O)[O-])cc1` (stereo not given), the composite z-score with Albumin (Bos taurus) was 0.0015; in assay [2], -0.0044; in assay [3], -0.123; in [4], 0.661; in [5], 0.657; in assay [6], 0.865. The composite z-score with Sam68 (KHDRBS1) is 0.729; in [7] it was 0.414; in assay [8], 0.217. In addition, the composite Z-score in [1] is -0.127 (inactive).

Take `O=C1NC(=O)C2C1C=CC(C(O)c1ccc3c(c1)OCO3)N2Nc1ccccn1` (stereo not given): the composite z-score with Albumin (Bos taurus) is 0.939; in assay [2] it was -0.0324; in assay [3], -0.12; in assay [4], 0.555; in assay [5] it was 2.99; in assay [6], 0.183. The composite z-score worked out at 0.153 with Sam68 (KHDRBS1), 0.704 in assay [7] and 0.667 in assay [8]. The composite Z-score in assay [1] was 0.246 (inactive).

As to `O=C1O[C@@H](c2ccccc2)[C@@H](c2ccccc2)N2[C@@H](c3ccc(O)cc3)[C@]3(C(=O)Nc4ccccc43)[C@@H](C(=O)Nc3nc4ccccc4s3)[C@H]12`, the composite z-score in the assay with Albumin (Bos taurus) is 0.625; in assay [2] it was 0.0695; in [3], -0.144; in [4] it was 0.613; in assay [5], 1.39; in assay [6] it was 0.399. In addition, the composite z-score in the assay on Sam68 (KHDRBS1) was determined as 1.31; in [7] it was 0.0129; in assay [8] it was 1.17. Moreover, in assay [1], the composite Z-score is -0.8 (inactive).

On to `C=C(CCCC)/C(=C/C[C@@H](OC(=O)c1ccncc1)c1cccc(OCCO)c1)c1cnc2ccccc2c1`, for which the composite z-score in the assay with Albumin (Bos taurus) is 0.413; in [2], 0.272; in assay [3], -0.0495; in assay [4] it was 0.893; in assay [5], 1.04; in assay [6], 0.327. For the same compound, the results for the composite z-score (in the assay on Sam68 (KHDRBS1); in assay [7]; in assay [8]) were 1.16, 1.54 and 1.1, respectively. Further, the composite Z-score in assay [1] is 0.815 (inactive).

As to `C[C@]1(C(=O)NC2CC2)c2ccccc2C(=O)N(Cc2ccc(OC(F)(F)F)cc2)[C@H]1c1ccc(CO)cc1`, the composite z-score was -0.85 with Albumin (Bos taurus); 0.0271 in [2]; 0.0049 in assay [3]; 0.37 in [4]; 0.209 in [5]; 0.0915 in assay [6]. Moreover, the figures for the composite z-score (with Sam68 (KHDRBS1); in assay [7]; in assay [8]) were 0.0003, -1.14 and -0.698, respectively. Further, in assay [1], the composite Z-score was -0.0189 (inactive).

For the compound `O=C1O[C@@H](c2ccccc2)[C@@H](c2ccccc2)N2[C@@H](c3ccccc3OCCO)[C@]3(C(=O)Nc4ccc(C#CCCO)cc43)[C@@H](C(=O)N3CCN(c4ncccn4)CC3)[C@H]12`, the composite z-score was 0.717 with Albumin (Bos taurus); 0.0208 in assay [2]; -0.0811 in [3]; 0.298 in [4]; 2.09 in assay [5]; 0.176 in assay [6]. The composite z-score was found to be 1.19 with Sam68 (KHDRBS1), 0.0179 in assay [7] and 1.12 in assay [8]. Besides, in [1], the composite Z-score is 1.37 (inactive).

As to `C[C@]1(C(=O)NCCN2CCOCC2)c2ccccc2C(=O)N(Cc2ccc(OC(F)(F)F)cc2)[C@H]1c1ccc(CO)cc1`, the composite z-score was 0.723 in the assay with Albumin (Bos taurus); -0.154 in assay [2]; -0.0966 in assay [3]; 0.627 in assay [4]; 2.43 in [5]; 0.345 in assay [6]. Besides, the figures for the composite z-score (in the assay on Sam68 (KHDRBS1); in [7]; in [8]) were 0.217, -1.15 and 0.392, respectively. Moreover, the composite Z-score in assay [1] is 0.456 (inactive).

As to `CCCCN1CC=CC23O[C@@H]4C=CCOC(=O)[C@@H]4[C@H]2C(=O)N(C(C)CO)[C@@H]3C1=O` (stereo not given in full), the composite z-score with Albumin (Bos taurus) was -1.04; in assay [2], -0.154; in assay [3] it was -0.118; in assay [4], 0.904; in assay [5], -0.819; in assay [6], -0.0435. Also, the values for the composite z-score (with Sam68 (KHDRBS1); in assay [7]; in [8]) were -1.6, -1.98 and -1.33, respectively. The composite Z-score in assay [1] is -0.527 (inactive).

Turning to `CC(C)OC(=O)CC(=O)CC(O)c1cccc(C#N)c1` (stereo not given), the composite z-score with Albumin (Bos taurus) was 0.586; in assay [2], 0.178; in assay [3] it was -0.022; in assay [4] it was 0.522; in [5], 1.03; in [6], 0.0279. Moreover, the composite z-score in the assay on Sam68 (KHDRBS1) is 1.35; in assay [7], -0.591; in [8], 1.13. Moreover, in assay [1], the composite Z-score is 0.586 (inactive).

For the compound `CC(C)(C)OC(=O)CC[C@]1(C(=O)NCCN2CCOCC2)N=C(c2ccc(OCCCO)cc2)O[C@H]1c1ccccc1`, the composite z-score in the assay with Albumin (Bos taurus) is 0.824; in [2], 0.0636; in assay [3], -0.075; in [4] it was 0.745; in assay [5] it was 2.28; in assay [6], -0.657. Besides, the results for the composite z-score (in the assay on Sam68 (KHDRBS1); in assay [7]; in [8]) were 0.218, -1.21 and 1.16, respectively. Moreover, in assay [1], the composite Z-score was -0.985 (inactive).

For the compound `[N-]=[N+]=Nc1ccccc1C[C@]1(C(=O)NCc2ccccc2)N=C(c2ccc(OCCCO)cc2)O[C@H]1c1ccccc1`, the composite z-score in the assay with Albumin (Bos taurus) is 0.989; in [2], 0.285; in assay [3], 0.0443; in [4], 0.714; in assay [5], 2.93; in [6], 0.373. In addition, the composite z-score is 1.29 in the assay on Sam68 (KHDRBS1), -0.755 in assay [7] and 1.07 in assay [8]. In addition, the composite Z-score in [1] was 0.0068 (inactive).
